“And” between values parts separate entries of the source, which are not always exact repeats. Identical values can stand only once. Some compounds were tested as several samples or in several runs, with calls that do not always agree. The source made the active and inactive calls. Rule for the calls: active = hit-call score of the fitted dose curve at least 0.9, where 1 is the maximum; inactive = score below 0.9.
What follows are compounds tested on KRT18 (gene 3875) (assay: BSK_BE3C_Keratin818: BioMAP Diversity Plus: BE3C Assay for Keratin 818 Biomarker Activity (AID 2284282)). Conditions: primary human bronchial epithelial cells.
Method in brief: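 In this multiplexed primary-cell system, bronchial epithelial cells were dosed and harvested at 24 h. Keratin 8/18 was determined by ELISA and analysed for increases over DMSO controls.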

Row | Structure (SMILES) | outcome | AC50
1 | NC(=O)C(F)(F)C(F)(F)C(F)(F)C(F)(F)F | inactive | 
2 | O=C(O)C(F)(F)C(F)(F)C(F)F | inactive | 
3 | C=CC(F)(F)C(F)(F)C(F)(F)C(F)(F)C(F)(F)C(F)(F)C(F)(F)C(F)(F)F | inactive | 
4 | OCCCC(F)(F)C(F)(F)C(F)(F)F | inactive | 
5 | C=CC(=O)OCC(F)(F)C(F)(F)C(F)(F)C(F)(F)COC(=O)C=C | inactive | 10.7 µM (active)
6 | CCCCC(CC)COP(=O)(O)OCC(CC)CCCC (stereo not drawn) | inactive | 
7 | O=C(O)C(F)(OC(F)(F)C(F)(OC(F)(F)C(F)(OC(F)(F)C(F)(F)C(F)(F)F)C(F)(F)F)C(F)(F)F)C(F)(F)F (stereo not drawn) | inactive | 
8 | O=C(O)C(F)(F)C(F)(F)C(F)(F)C(F)(F)C(F)(F)C(F)(F)C(F)(F)C(F)(F)C(F)(F)C(F)F |  | 19.6 µM (active) and 10.5 µM (active)
9 | FC(F)(F)C(F)(F)C(F)(F)C(F)(F)C(F)(F)CCI | inactive | 
10 | CCCCCCOC(=O)c1ccccc1O | inactive | 
11 | C=CC(=O)OCC(F)(F)C(F)(F)C(F)(F)C(F)(F)C(F)(F)C(F)(F)C(F)(F)F | inactive | 
12 | FC(F)(F)C(F)(F)C(F)(F)CI | inactive | 

Source: PubChem BioAssay (EPA / NIEHS)
